The source of these data is PubChem BioAssay (EPA / NIEHS).

Assay [1] concerns the target Paired box protein Pax-6 (Homo sapiens) (UniProt P26367). In words: ATG_Pax6_CIS: Attagene CIS-FACTORIAL HepG2 Assay for human Paired Box 6 (PAX6) (AID 2282956). Particulars: HepG2 CIS-FACTORIAL PAX6 reporter transcription, RNA readout; actives raise or lower the signal. A digest of the protocol:
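Read-out is reporter transcript level, measured by RT-PCR with fluorescent primer extension and capillary electrophoresis after 24 h dosing of transfected HepG2 cells. Activity in either direction fitted relative to DMSO control.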

Assay [2] in a line: ATG_PXRE_CIS: Attagene CIS-FACTORIAL HepG2 Assay for human Pregnane X Receptor Element (PXRE) (AID 2282957). Particulars: HepG2 Attagene CIS-FACTORIAL PXRE reporter, mRNA; actives raise or lower the signal. A digest of the protocol: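 Using HepG2 transfected with multiple reporter transcription units, endogenous factor-driven transcription was scored as reporter mRNA after 24 h exposure.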

Assay [3] in a line: ATG_PPRE_CIS: Attagene CIS-FACTORIAL HepG2 Assay for human Peroxisome Proliferator-activated Response Element (PPRE) (AID 2282958). The settings on record: HepG2 PPRE cis-element reporter, Attagene transcription factor profiling; actives raise or lower the signal. The method, boiled down: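 Multiplexed reporter transcription units under cis-regulatory promoters were transfected into HepG2 cells to capture endogenous factor activity. A 24 h incubation preceded RNA isolation and fluorescent RT-PCR fragment analysis.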

Assay [4] is described as follows: ATG_Sox_CIS: Attagene CIS-FACTORIAL HepG2 Assay for human SRY-box transcription factor (SOX) (AID 2282960). The settings on record: HepG2 Attagene cis-factorial SOX reporter, mRNA; actives raise or lower the signal. A digest of the protocol: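 After 24 h of chemical treatment, transfected HepG2 reporter cells are lysed for total RNA. Transcript levels come from RT-PCR with labelled primer extension and capillary electrophoresis, analysed bidirectionally versus DMSO.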

Assay [5] concerns the target Transcription factor Sp1 (Homo sapiens) (UniProt P08047). In words: ATG_Sp1_CIS: Attagene CIS-FACTORIAL HepG2 Assay for human Specificity Protein 1 (Sp1) (AID 2282961). Particulars: HepG2 Sp1 cis-reporter transcription, actives raise or lower the signal. A digest of the protocol: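 Sp1-driven reporter mRNA, read as capillary electrophoresis fluorescence after RT-PCR, in transiently transfected HepG2 cells dosed for 24 h; signal change in either direction relative to DMSO.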

Assay [6] in a line: ATG_SREBP_CIS: Attagene CIS-FACTORIAL HepG2 Assay for human Sterol Regulatory Element Binding (SREBP) (AID 2282962). Particulars: HepG2 Attagene cis-factorial SREBP reporter, mRNA; actives raise or lower the signal. The method, boiled down: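 Endogenous SREBP activity read as cis-element-driven reporter transcript in transiently transfected HepG2, 24 h post-dosing; quantified via RT-PCR plus capillary electrophoresis of fluorescent fragments. Gain or loss of signal fitted relative to DMSO baseline.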

The nature of assay [7]: ATG_TA_CIS: Attagene CIS-FACTORIAL HepG2 Assay for human TA Basal Promoter (AID 2282964). Particulars: HepG2 Attagene CIS-factorial TA basal promoter reporter; actives raise or lower the signal. A digest of the protocol:
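HepG2 cells transiently transfected with multiplexed cis-promoter reporter units, dosed 24 h. Reporter mRNA measured by RT-PCR, 6-FAM labelling, HpaI digestion and capillary electrophoresis; bidirectional fit versus DMSO baseline, serving as background control.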

Assay [8] in a line: ATG_TCF_b_cat_CIS: Attagene CIS-FACTORIAL HepG2 Assay for human T-Cell-Factor with beta-catenin (TCF/b-cat) (AID 2282965). Particulars: HepG2 TCF/beta-catenin cis-reporter transcription, actives raise or lower the signal. The method, boiled down:
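HepG2 cells transiently transfected with cis-promoter-driven multiplexed reporter units; reporter mRNA measured 24 h after dosing by RT-PCR, FAM labelling, HpaI digestion and capillary electrophoresis. Bidirectional fitting relative to DMSO baseline.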

The nature of assay [9]: ATG_TAL_CIS: Attagene CIS-FACTORIAL HepG2 Assay for human TAL Basal Promoter (AID 2282966).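 Note: background control endpoint measuring basal TAL promoter reporter mRNA not a specific factor.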 The settings on record: HepG2 Attagene cis-factorial TAL promoter reporter; actives raise or lower the signal. The method, boiled down: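 After 24 hours of chemical exposure, transfected HepG2 cells yielded RNA that was converted to 6-FAM-labelled, HpaI-digested reporter fragments for capillary electrophoresis. Values derive from bidirectional fitting against DMSO controls.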

Assay [10] is described as follows: ATG_TGFb_CIS: Attagene CIS-FACTORIAL HepG2 Assay for human Transforming Growth Factor (TGF) (AID 2282967). Particulars: HepG2 Attagene CIS TGFb reporter, mRNA transcription; actives raise or lower the signal. The method, boiled down: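 HepG2 cells transiently transfected with cis-promoter-driven multiplexed reporter units; 24 h compound exposure. Reporter mRNA measured by RT-PCR, 6-FAM labeling, HpaI digestion and capillary electrophoresis; bidirectional fit versus DMSO baseline.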

The nature of assay [11]: ATG_VDRE_CIS: Attagene CIS-FACTORIAL HepG2 Assay for human Vitamin D Receptor Element (VDRE) (AID 2282968). Particulars: HepG2 VDRE cis-reporter transcription, actives raise or lower the signal. A digest of the protocol:
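Transient MRTU transfection of HepG2, 24 h compound exposure. Readout: reporter transcripts via RT-PCR and capillary electrophoresis, fluorescence. Bidirectional fit vs DMSO.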

For assay [12], the target named is Estrogen receptor (Homo sapiens) (UniProt P03372). In words: ATG_ERa_TRANS: Attagene TRANS-FACTORIAL HepG2 Assay for human Estrogen Receptor alpha (ERa) (AID 2282970; active = hit-call score of the fitted dose curve at least 0.9, where 1 is the maximum). Particulars: HepG2 Attagene TRANS ERa GAL4 reporter, mRNA. The method, boiled down:
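Liver-derived HepG2 cells expressing chimeric nuclear receptor-Gal4 proteins from transient transfection were exposed for 24 hours. Gain of reporter mRNA signal versus DMSO, read by capillary electrophoresis of FAM-labelled PCR products, was recorded.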

Assay [13] is described as follows: ATG_M_19_TRANS: Attagene TRANS-FACTORIAL HepG2 Assay for M19 Transcription Factor (Internal Marker) (AID 2282974; active = hit-call score of the fitted dose curve at least 0.9, where 1 is the maximum). The settings on record: HepG2 Attagene TRANS-FACTORIAL M19 internal marker reporter. A digest of the protocol:
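Measured here: internal-marker reporter transcript from HepG2 cells transfected with MRTUs, harvested at 24 h. cDNA PCR products were 6-FAM labelled by primer extension, cut with HpaI for 2 h at 37 C, and resolved by CE.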

Assay [14] in a line: ATG_GAL4_TRANS: Attagene TRANS-FACTORIAL HepG2 Assay for GAL4 (Internal Marker) (AID 2282976; active = hit-call score of the fitted dose curve at least 0.9, where 1 is the maximum). Particulars: HepG2 Attagene TRANS GAL4 internal marker reporter. A digest of the protocol:
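First, HepG2 cells were transfected with reporter units under GAL4-UAS control. Next, they were treated with chemical for 24 h. Finally, RNA was reverse-transcribed, PCR-amplified, FAM-labelled and resolved by capillary electrophoresis, with induction scored against DMSO.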

Assay [15] can be described thus: ATG_RORE_CIS: Attagene CIS-FACTORIAL HepG2 Assay for human RAR-related Orphan Receptor Element (RORE) (AID 2282959). Particulars: HepG2 Attagene cis-factorial RORE reporter, mRNA; actives raise or lower the signal. A digest of the protocol: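 Fluorescence intensity of reporter-specific cDNA fragments, separated by capillary electrophoresis, gives the signal. Source: HepG2 liver cells transiently transfected with cis-element reporters and exposed 24 h; DMSO-normalized bidirectional fit.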

Assay [16] addresses Signal transducer and activator of transcription 3 (Homo sapiens) (UniProt P40763). In words: ATG_STAT3_CIS: Attagene CIS-FACTORIAL HepG2 Assay for human Signal Transducer and Activator of Transcription 3 (STAT3) (AID 2282963). Particulars: HepG2, Attagene cis-factorial STAT3 reporter transcription; actives raise or lower the signal. The method, boiled down:
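Readout: fluorescent reporter mRNA fragments resolved by capillary electrophoresis. Setup: HepG2 transfected with MRTUs reporting endogenous transcription-factor activity, dosed 24 h. Gain or loss of signal fitted bidirectionally against DMSO control.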

The target in assay [17] is X-box-binding protein 1 (Homo sapiens) (UniProt P17861). In words: ATG_Xbp1_CIS: Attagene CIS-FACTORIAL HepG2 Assay for human X-box Binding Protein 1 (XBP1) (AID 2282972). The settings on record: HepG2 XBP1 cis-element reporter, Attagene multiplex; actives raise or lower the signal. The method, boiled down:
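Reporter transcripts were quantified by RT-PCR with fluorescent primer extension and capillary electrophoresis after 24 h chemical exposure. Cells: transiently transfected HepG2 carrying cis-regulated reporter constructs; data fitted bidirectionally relative to DMSO.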

Inconclusive results are not listed. Calls of active or inactive are those of the source. Rule for the calls, unless noted: active = hit-call score of the fitted dose curve at least 0.9, where 1 is the maximum; inactive = score below 0.9.

Sequence of Paired box protein Pax-6 (Homo sapiens) (P26367 whole entry, looked up): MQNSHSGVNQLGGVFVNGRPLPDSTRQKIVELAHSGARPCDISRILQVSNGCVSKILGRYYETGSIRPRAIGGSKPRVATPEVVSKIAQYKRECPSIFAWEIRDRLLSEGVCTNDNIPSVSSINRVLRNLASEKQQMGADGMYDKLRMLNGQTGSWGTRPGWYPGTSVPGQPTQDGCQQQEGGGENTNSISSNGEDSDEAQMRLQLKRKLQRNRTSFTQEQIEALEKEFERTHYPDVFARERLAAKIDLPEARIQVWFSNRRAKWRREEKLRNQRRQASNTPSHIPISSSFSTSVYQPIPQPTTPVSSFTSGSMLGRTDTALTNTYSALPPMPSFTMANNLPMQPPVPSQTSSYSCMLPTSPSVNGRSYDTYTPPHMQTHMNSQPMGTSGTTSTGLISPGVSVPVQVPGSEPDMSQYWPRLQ
Sequence of Transcription factor Sp1 (Homo sapiens) (P08047 whole entry, looked up): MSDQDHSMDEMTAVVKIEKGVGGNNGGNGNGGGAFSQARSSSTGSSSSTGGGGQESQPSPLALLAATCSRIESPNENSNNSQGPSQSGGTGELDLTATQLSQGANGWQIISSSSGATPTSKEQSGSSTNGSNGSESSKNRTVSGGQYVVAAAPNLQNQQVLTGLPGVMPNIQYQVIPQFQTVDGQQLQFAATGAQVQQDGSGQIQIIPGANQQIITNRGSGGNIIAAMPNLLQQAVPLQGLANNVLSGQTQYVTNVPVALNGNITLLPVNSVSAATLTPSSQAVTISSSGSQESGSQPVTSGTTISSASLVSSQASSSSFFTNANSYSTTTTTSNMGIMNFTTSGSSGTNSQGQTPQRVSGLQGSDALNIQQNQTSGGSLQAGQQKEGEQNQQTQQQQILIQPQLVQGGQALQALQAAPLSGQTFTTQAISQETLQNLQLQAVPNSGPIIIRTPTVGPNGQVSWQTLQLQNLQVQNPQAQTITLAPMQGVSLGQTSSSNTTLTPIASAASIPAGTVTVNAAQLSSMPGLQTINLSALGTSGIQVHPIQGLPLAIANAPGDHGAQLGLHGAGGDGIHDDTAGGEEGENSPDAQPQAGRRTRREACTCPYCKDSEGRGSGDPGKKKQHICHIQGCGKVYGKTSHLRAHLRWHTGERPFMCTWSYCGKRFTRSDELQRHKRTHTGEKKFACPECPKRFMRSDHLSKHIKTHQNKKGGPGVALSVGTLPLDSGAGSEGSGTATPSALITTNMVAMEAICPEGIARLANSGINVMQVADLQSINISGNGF
Sequence of Estrogen receptor (Homo sapiens) (P03372 whole entry, looked up, the tested form may be a part): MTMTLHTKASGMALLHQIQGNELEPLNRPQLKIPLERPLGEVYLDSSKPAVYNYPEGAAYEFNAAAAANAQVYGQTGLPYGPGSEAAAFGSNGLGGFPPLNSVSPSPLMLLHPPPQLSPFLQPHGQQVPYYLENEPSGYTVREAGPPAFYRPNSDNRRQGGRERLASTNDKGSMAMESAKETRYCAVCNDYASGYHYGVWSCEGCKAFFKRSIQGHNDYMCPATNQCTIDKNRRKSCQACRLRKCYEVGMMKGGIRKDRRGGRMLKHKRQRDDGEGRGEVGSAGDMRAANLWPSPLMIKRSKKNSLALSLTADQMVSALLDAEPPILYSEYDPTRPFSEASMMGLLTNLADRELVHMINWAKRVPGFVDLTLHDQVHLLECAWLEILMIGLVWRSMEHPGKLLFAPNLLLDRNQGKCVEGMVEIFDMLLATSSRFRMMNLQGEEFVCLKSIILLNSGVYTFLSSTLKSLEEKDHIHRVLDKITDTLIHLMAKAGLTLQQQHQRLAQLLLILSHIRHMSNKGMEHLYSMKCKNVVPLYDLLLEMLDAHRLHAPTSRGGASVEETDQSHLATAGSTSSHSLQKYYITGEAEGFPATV
Sequence of Signal transducer and activator of transcription 3 (Homo sapiens) (P40763 whole entry, looked up, the tested form may be a part): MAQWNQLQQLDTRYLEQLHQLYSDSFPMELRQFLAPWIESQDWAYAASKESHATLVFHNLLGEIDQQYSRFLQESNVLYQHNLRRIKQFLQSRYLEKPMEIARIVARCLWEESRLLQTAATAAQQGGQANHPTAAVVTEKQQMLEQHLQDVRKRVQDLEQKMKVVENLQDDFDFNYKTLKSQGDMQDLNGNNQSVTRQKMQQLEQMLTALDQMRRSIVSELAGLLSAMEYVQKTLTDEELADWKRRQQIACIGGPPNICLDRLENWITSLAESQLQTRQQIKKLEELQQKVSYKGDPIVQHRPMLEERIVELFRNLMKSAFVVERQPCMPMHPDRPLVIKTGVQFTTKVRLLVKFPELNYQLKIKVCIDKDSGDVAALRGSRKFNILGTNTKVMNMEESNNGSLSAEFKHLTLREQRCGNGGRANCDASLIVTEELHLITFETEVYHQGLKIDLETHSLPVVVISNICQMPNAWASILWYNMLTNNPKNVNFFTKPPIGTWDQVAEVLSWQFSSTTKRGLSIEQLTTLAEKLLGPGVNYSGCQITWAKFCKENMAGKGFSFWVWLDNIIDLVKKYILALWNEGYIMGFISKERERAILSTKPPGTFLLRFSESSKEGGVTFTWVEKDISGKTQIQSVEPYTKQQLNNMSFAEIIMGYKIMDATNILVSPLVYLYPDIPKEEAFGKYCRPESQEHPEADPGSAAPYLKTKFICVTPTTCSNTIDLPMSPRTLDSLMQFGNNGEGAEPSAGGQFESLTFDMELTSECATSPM
Sequence of X-box-binding protein 1 (Homo sapiens) (P17861 whole entry, looked up): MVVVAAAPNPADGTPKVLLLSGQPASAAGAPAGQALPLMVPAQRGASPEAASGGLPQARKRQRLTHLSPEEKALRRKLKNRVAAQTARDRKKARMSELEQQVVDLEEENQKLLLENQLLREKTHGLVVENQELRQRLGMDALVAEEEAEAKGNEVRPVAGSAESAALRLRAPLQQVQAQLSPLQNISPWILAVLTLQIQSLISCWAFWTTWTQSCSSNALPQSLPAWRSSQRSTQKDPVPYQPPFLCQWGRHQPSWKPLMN

A word on the AC50: it is the concentration giving half of the maximal activity seen. Regarding `CC(C)[N+](C)(CCOC(=O)C1c2ccccc2Oc2ccccc21)C(C)C`, the outcome in [1], in [2], in assay [4], in assay [5], in assay [6] and in assay [7] was inactive. Besides, the compound was called inactive in assay [8], in [9], in assay [10], in [11], in assay [12] and in assay [13]. The outcome in assay [14] was inactive. For the same compound, the AC50 in assay [3] was 42.7 µM (active).
With `CCC1COC(=O)O1` (stereo not drawn), the outcome in assay [1], in assay [15], in assay [4], in assay [5], in [6] and in assay [16] was inactive. In addition, the compound was classed as inactive in assay [7], in [8], in assay [9], in assay [10], in assay [11] and in [12]. In addition, in [17], the result was inactive. In addition, the AC50 in assay [2] was 16.6 µM (active).
With `CC(=O)C(C)C`, the result in assay [1], in assay [2], in assay [3], in assay [5], in [6] and in assay [16] was inactive. For the same compound, the call in assay [8], in [9], in assay [10], in [11], in assay [12] and in [17] was inactive. Moreover, the compound was classed as inactive in assay [13] and in assay [14].
Take `CC/C=C\C/C=C\C/C=C\CCCCCCCC(=O)OC`: the compound was called inactive in [1], in assay [3], in assay [4], in assay [6], in assay [16] and in assay [7]. For the same compound, the compound was classed as inactive in assay [9], in [11], in assay [12], in assay [17], in assay [13] and in [14]. Besides, the AC50 in [2] was 7.37 µM (active); in assay [15], 164 µM (active); in [5], 128 µM (active); in [8], 64.9 µM (active).
Consider `CC(C)=NNC(N)=S`, for which the compound was classed as inactive in assay [1], in assay [2], in assay [3], in assay [15], in assay [4] and in assay [5]. The compound was called inactive in [6], in assay [16], in [7], in assay [8], in assay [9] and in assay [10]. For the same compound, the outcome in assay [11] and in assay [14] was inactive.
Regarding `CC(=O)c1ccc(S(=O)(=O)NC(=O)NC2CCCCC2)cc1`, the compound was called inactive in assay [1], in assay [3], in assay [15], in [4], in assay [5] and in assay [6]. The call in [16], in assay [7], in assay [8], in assay [9], in [10] and in [11] was inactive. In addition, the compound was called inactive in [17] and in assay [13]. The AC50 in assay [2] was 100 µM (active).
`Cn1cccc1`: the result in assay [2], in assay [3], in assay [15], in assay [4], in assay [6] and in assay [16] was inactive. In addition, the outcome in assay [8], in [9], in [10], in assay [11], in [12] and in assay [17] was inactive. For the same compound, in [13], the result was inactive. Besides, the AC50 in assay [5] is 25.7 µM (active).
For the compound `CC(=O)/C=C/C1C(C)=CCCC1(C)C` (stereo not drawn), the outcome in assay [1], in [15], in [4], in assay [5], in [6] and in assay [16] was inactive. In addition, the call in assay [7], in assay [8], in assay [9], in [10] and in assay [13] was inactive. Besides, the AC50 in assay [2] is 5.09 µM (active); in assay [11], 13.3 µM (active); in assay [12], 24.2 µM (active).
On to `COC(=O)c1ccccc1C`, for which the result in assay [1], in assay [4], in [5], in assay [6], in assay [16] and in assay [7] was inactive. In addition, the compound was classed as inactive in [8], in assay [9], in [10], in assay [17] and in assay [13]. In [2], the AC50 is 40.6 µM (active).
For the compound `CC(=O)OCc1ccccc1`, the compound was called inactive in [2], in assay [15], in assay [4], in assay [5], in [6] and in assay [16]. For the same compound, the call in assay [7], in assay [8], in assay [9], in [11], in [12] and in assay [17] was inactive. Besides, the compound was classed as inactive in assay [13] and in assay [14].
For the compound `O=C(O)c1ccc2c(c1)C(=O)OC2=O`, the compound was called inactive in assay [1], in assay [2], in assay [4], in [5], in assay [6] and in [16]. The compound was called inactive in assay [7], in assay [8], in assay [9], in assay [11], in assay [17] and in [13]. In addition, the call in assay [14] was inactive.
Take `CCCCCCCCCCCC(=O)OCC`: the call in assay [2], in assay [3], in assay [15], in assay [4], in assay [5] and in assay [6] was inactive. For the same compound, the compound was classed as inactive in [16], in [7], in [8], in assay [9], in [11] and in assay [12]. The result in [17] and in assay [13] was inactive.
